ATXN2 expr inh: Primary qHTS for Inhibitors of ATXN expression | Potency, µM (highest dose often 57 µM), actives largely listed as inhibitors | HEK-293 ATXN2-luciferase reporter, luminescence, 24 h | hit rate 0.72% among 360,000; note: nearly all actives have a fitted effect of over 55% in size
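qHTS (up to 57 uM final) was run with 24 h compound exposure of reporter cells at 37 °C. Each well was multiplexed: SteadyGlo luminescence measured ATXN2-luciferase expression after a fluorogenic Gly-Phe-AFC viability readout (25 uM final).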
HepG2 viability: qHTS for Inhibitors of TGF-b: Cytotox Counterscreen | HepG2 CAGA-GFP viability, ATP luminescence, 18 h | Potency, µM (titrated, usually from 46.1 µM), usual class: cytotoxic | AID 588856, 2011 | hit rate 0.76% among 410,000
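CellTiter-Glo luminescence gave cytotoxicity after 18 hours at 37 degrees C. The cells were HepG2 CAGA-GFP in 1% FBS DMEM, stimulated with 500 pg/mL TGF-beta after compound addition. %Activity was normalised to no-cell wells (complete cell-killing) and DMSO (no toxicity), and curves were fitted and classified.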
S2 tox: Viability Counterscreen for Primary qHTS for Inhibitors of ATXN expression; S2 cells (HEK-293 line with an ATXN2-luciferase reporter) viability, CellTiter-Fluor protease fluorescence, 24 h; Potency, µM (highest dose often 56.7 µM), actives largely listed as cytotoxic; hit rate 0.49% among 400,000; note: nearly all actives have a fitted effect of over 40% in size
Nrf2 inh: Nrf2 qHTS screen for inhibitors | A549 ARE-Fluc reporter, luciferase luminescence, 18-24 h | Potency, µM (titrated, usually from 46 µM), most hits filed as inhibitors | hit rate 2.1% among 360,000 | AID 504444, 2011; note: nearly all actives have a fitted effect of over 60% in size
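Nrf2 activity is the BugLite luminescence, read 15 min after reagent at room temperature, following CellTiter-Fluor cytotoxicity readout (30 min, 37C). Compound titrations were applied for 18-24 h to 5000 A549 ARE_Fluc cells/well in 5% FBS OPTI-MEM.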
TGFb SMAD3 inh: qHTS for Inhibitors of TGF-b; HepG2 CAGA-GFP TGF-b/SMAD3 reporter, GFP fluorescence, 18 h; TGF-beta stimulated, 500 pg/mL final; Potency, µM (top dose mostly 46.1 µM), actives largely listed as inhibitors; hit rate 1.2% among 410,000; AID 588855, 2011; note: nearly all actives have a fitted effect of over 65% in size
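Smad-responsive CAGA-GFP expression was quantified in HEPG2 cells exposed to compounds and 500 pg/mL final TGF-beta for 18 h at 37 degrees C; unstimulated wells defined full inhibition.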
A549 viability: Nrf2 qHTS screen for inhibitors: counterscreen for cytotoxicity; A549 ARE-Fluc cells, CellTiter-Fluor viability, 18-24 h; Potency, µM (series often up to 46 µM), actives largely listed as inhibitors; hit rate 0.16% among 390,000; AID 504648, 2011
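Cytotoxicity counterscreen: CellTiter-Fluor fluorescence was measured in A549 ARE_Fluc cells after 18-24 h of compound exposure in a concentration series. The subsequent BugLite luminescent read reports ARE-luciferase activity.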
SK-N-SH 3D tox: qHTS of pediatric cancer cell lines to identify multiple opportunities for drug repurposing: Orthogonal 3D viability screen for SK-N-SH cells; hit rate 70% among 65; Potency, µM (titrated, usually from 30.7 µM), most hits filed as inhibitors; SK-N-SH 3D spheroid viability, PI/Hoechst imaging, 72 h; shares compounds with ATXN2 expr inh; AID 1347135, 2019
SJGBM2 3D viab: qHTS of pediatric cancer cell lines to identify multiple opportunities for drug repurposing: Orthogonal 3D viability screen for SJ-GBM2 cells | shares compounds with ATXN2 expr inh | SJ-GBM2 3D spheroid viability, PI/Hoechst imaging, 72 h | Potency, µM (top dose mostly 30.7 µM), actives largely listed as inhibitors | hit rate 80% among 65 | AID 1347136, 2019
Daoy spheroid: qHTS of pediatric cancer cell lines to identify multiple opportunities for drug repurposing: Orthogonal 3D viability screen for Daoy cells | hit rate 50% among 65 | Daoy 3D spheroid viability, PI/Hoechst imaging, 72 h | Potency, µM (doses to about 30.7 µM), most hits filed as inhibitors | AID 1347137, 2019 | shares compounds with ATXN2 expr inh
TC32 3D caspase: qHTS of pediatric cancer cell lines to identify multiple opportunities for drug repurposing: Orthogonal 3D caspase screen for TC32 cells; TC32 3D spheroids, caspase-3/7 fluorescence imaging, 24 h; Potency, µM (series often up to 30.7 µM), most hits filed as inhibitors; hit rate 30% among 65; shares compounds with ATXN2 expr inh
TC32 3D tox: qHTS of pediatric cancer cell lines to identify multiple opportunities for drug repurposing: Orthogonal 3D viability screen for TC32 cells. shares compounds with ATXN2 expr inh. Potency, µM (titrated, usually from 30.7 µM), actives largely listed as inhibitors. hit rate 60% among 65. TC32 3D spheroid viability, PI/Hoechst imaging, 72 h
MG63 3D tox: qHTS of pediatric cancer cell lines to identify multiple opportunities for drug repurposing: Orthogonal 3D viability screen for MG 63 (6-TG R) cells | shares compounds with ATXN2 expr inh | AID 1347140, 2019 | hit rate 50% among 65 | Potency, µM (highest dose often 30.7 µM), usual class: inhibitors | MG-63 (6-TG R) 3D spheroid viability, PI/Hoechst imaging, 72 h
RD 3D tox: qHTS of pediatric cancer cell lines to identify multiple opportunities for drug repurposing: Orthogonal 3D viability screen for RD cells; Potency, µM (top dose mostly 30.7 µM), actives largely listed as inhibitors; shares compounds with ATXN2 expr inh; hit rate 50% among 65; RD rhabdomyosarcoma 3D spheroid viability, PI/Hoechst imaging, 72 h
Each line names hits and unclear results; the compound was inactive in the other large screens (follow-up assays come after a bar, where shown); ! = not active in a repeat. Sampled rows, rich in hits. Any-hit rate of the full collection: about 3.8%. Calls come from the whole dose curve; as a rule, active = well fitted curve in the direction sought with a large enough effect; inconclusive = small, poorly fitted or top-dose-only effect, or another doubt; inactive = no such curve, though single readings can be large; an effect the other way counts as inactive or inconclusive.

COc1cccc2c1C(=O)c1c(O)c3c(c(O)c1C2=O)C[C@@](O)(C(=O)CO)C[C@@H]3O[C@H]1C[C@H](N)[C@@H](O)[C@H](C)O1	ATXN2 expr inh 0.43µM!, Nrf2 inh 3.3µM, TGFb SMAD3 inh 3.2µM, A549 viability inconclusive (no result: S2 tox) | SK-N-SH 3D tox 0.51µM | SJGBM2 3D viab 0.91µM | Daoy spheroid 1.6µM | TC32 3D caspase 1µM | TC32 3D tox 0.81µM | MG63 3D tox 5.1µM | RD 3D tox 9.1µM
CCc1ccccc1NC(=O)Cn1nnc(-c2nc(-c3ccncc3)no2)c1N	none (no result: ATXN2 expr inh, S2 tox, TGFb SMAD3 inh)
CC(=O)[C@]1(O)Cc2c(O)c3c(c(O)c2[C@@H](O[C@H]2C[C@H](N)[C@H](O)[C@H](C)O2)C1)C(=O)c1ccccc1C3=O	ATXN2 expr inh 13µM!, Nrf2 inh inconclusive, A549 viability inconclusive (no result: S2 tox) | SK-N-SH 3D tox 0.091µM | SJGBM2 3D viab 0.16µM | Daoy spheroid 1.8µM | TC32 3D caspase 7.2µM | TC32 3D tox 0.2µM | MG63 3D tox 1.1µM | RD 3D tox 1.6µM
CC(C)(C)C(=O)OCOP(=O)(COCCn1cnc2c(N)ncnc21)OCOC(=O)C(C)(C)C	ATXN2 expr inh 3.5µM! (no result: HepG2 viability, Nrf2 inh, TGFb SMAD3 inh, A549 viability) | SK-N-SH 3D tox 5.1µM | SJGBM2 3D viab 4.1µM | Daoy spheroid inconclusive | TC32 3D caspase inactive | TC32 3D tox 2.6µM | MG63 3D tox inconclusive | RD 3D tox inconclusive
COc1c(C)c2c(c(O)c1C/C=C(\C)CCC(=O)OCCN1CCOCC1)C(=O)OC2	S2 tox inconclusive (no result: HepG2 viability, Nrf2 inh, TGFb SMAD3 inh, A549 viability) | SK-N-SH 3D tox inconclusive | SJGBM2 3D viab 0.23µM | Daoy spheroid inconclusive | TC32 3D caspase inactive | TC32 3D tox inconclusive | MG63 3D tox 0.81µM | RD 3D tox inconclusive
O=C1COc2ccc(C(=O)COC(=O)c3ccc([N+](=O)[O-])cc3Cl)cc2N1	none
